# Reference: PubChem BioAssay AID504333 (National Center for Advancing Translational Sciences (NCATS), 2011)
# Screen size: about 360,000 compounds; about 16,000 (4.4%) were called active. About 9% were inconclusive and are not listed. This is one part of a sample in which actives are shown more often than they occur. A number with no mark means an inactive call. The call rests on the fitted dose curve; in most records, active means well fitted inhibition curve with a large enough effect; inconclusive means small, poorly fitted or top-dose-only effect; inactive means no such curve, though single readings can be large or run the other way.
# Target: Bromodomain adjacent to zinc finger domain protein 2B (Homo sapiens) (UniProt Q9UIF8)
# Sequence (Q9UIF8 whole entry, looked up, the tested form may be a part): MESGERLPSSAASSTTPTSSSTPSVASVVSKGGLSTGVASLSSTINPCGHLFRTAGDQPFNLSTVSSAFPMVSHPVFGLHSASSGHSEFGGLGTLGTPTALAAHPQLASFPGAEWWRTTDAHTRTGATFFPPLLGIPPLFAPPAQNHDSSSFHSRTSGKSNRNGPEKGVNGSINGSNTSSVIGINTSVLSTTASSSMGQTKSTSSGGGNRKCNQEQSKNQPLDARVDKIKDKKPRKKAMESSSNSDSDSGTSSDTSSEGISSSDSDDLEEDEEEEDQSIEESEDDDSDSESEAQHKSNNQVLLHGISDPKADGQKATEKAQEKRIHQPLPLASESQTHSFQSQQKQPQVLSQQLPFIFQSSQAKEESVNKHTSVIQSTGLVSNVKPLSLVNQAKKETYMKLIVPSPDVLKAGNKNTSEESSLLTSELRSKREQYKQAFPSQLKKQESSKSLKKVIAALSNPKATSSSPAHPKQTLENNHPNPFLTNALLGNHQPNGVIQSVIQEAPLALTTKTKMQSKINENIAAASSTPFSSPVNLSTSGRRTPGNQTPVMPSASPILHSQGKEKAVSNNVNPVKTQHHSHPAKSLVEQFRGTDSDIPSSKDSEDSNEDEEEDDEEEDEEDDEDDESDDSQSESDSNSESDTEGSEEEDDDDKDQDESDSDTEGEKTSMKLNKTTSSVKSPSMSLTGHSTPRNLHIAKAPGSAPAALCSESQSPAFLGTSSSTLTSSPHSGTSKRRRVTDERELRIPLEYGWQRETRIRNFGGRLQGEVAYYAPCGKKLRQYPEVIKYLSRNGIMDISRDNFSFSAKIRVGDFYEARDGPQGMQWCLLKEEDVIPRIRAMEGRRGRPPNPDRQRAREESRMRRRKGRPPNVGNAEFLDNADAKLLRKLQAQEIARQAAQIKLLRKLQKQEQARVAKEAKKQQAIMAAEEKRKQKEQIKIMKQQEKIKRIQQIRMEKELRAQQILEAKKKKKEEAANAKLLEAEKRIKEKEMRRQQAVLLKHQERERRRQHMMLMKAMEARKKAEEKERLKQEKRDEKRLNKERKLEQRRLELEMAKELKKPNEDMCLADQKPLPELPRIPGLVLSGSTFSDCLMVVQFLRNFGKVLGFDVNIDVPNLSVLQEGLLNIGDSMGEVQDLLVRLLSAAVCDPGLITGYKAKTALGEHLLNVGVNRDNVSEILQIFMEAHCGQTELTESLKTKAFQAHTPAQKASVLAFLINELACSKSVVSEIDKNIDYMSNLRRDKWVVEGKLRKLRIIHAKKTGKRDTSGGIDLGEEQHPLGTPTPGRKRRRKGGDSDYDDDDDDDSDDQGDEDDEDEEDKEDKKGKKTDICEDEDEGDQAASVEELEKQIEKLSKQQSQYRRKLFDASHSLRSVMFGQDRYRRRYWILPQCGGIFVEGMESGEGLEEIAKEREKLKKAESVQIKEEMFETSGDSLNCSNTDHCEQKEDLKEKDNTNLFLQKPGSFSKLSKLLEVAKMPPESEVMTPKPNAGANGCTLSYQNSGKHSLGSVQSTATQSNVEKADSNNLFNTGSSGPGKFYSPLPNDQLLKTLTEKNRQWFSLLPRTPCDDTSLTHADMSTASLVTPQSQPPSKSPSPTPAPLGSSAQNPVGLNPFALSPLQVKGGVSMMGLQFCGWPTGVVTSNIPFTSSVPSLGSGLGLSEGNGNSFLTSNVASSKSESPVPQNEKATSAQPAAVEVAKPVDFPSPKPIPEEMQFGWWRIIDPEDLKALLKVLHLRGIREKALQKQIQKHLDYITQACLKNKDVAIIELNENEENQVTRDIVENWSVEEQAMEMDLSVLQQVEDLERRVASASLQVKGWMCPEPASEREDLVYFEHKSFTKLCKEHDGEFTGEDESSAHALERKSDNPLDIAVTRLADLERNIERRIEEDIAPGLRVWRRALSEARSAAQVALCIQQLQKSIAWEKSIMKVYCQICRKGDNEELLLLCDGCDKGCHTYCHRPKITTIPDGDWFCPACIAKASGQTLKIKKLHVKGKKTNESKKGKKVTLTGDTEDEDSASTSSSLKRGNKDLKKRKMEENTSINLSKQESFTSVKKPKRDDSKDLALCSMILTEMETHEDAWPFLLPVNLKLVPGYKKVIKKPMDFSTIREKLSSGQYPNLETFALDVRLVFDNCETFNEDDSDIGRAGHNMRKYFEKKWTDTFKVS
# Experiment: qHTS Assay for Inhibitors of BAZ2B; further: nearly all actives have a fitted effect of over 60% in size
# Settings: AlphaScreen BAZ2B-H3K14Ac peptide displacement; series mostly up to 114 µM; activity change, negative = inhibition: at the top concentration
# From the text: BAZ2B (bromodomain adjacent to zinc finger domain, 2B) belongs to a family of ubiquitously expressed bromodomain containing proteins, which biological function has not yet been elucidated. […] The interaction of BAZ2B with ISWI mediated by the BAZ1 motif has recently been described. […] The protocol is based on the AlphaScreen (PerkinElmer) displacement assay developed by NCGC [5], but uses the peptide ligand Biot-H3K14Ac, a high affinity binding partner for BAZ2B, in an AlphaScreen format. Although AlphaScreen has significant advantages with its utility in a variety of epigenetic target assays, the primary screening data provided in this deposition should be used with caution due to the prevalence of screening artifacts. The top compound concentration tested was 110uM in this assay, which increases number of actives and potential artifacts. An AlphaScreen counterscreen is highly recommended to be run against any putative actives to eliminate non-specific artifacts. Alternatively, one can use other AlphaScreen assays in PubChem to filter out promiscuous hits. Eberharter, A. et al. ACF1 improves the effectiveness of nucleosome mobilization by ISWI through PHD-histone contacts. The EMBO journal 23, 4029-4039. 2004. PMID: 15457208 [2] Jones, M.H. et al. A novel family of bromodomain genes. Genomics 63, 40-45. 2000. PMID: 10662543 [3] Yasgar, et al. Compound Management for Quantitative High-Throughput Screening. JALA. 2008 Apr;13(2):79-89. PMID: 18496600 [4] Inglese, et al. Quantitative high-throughput screening: a titration-based approach that efficiently identifies biological activities in large chemical libraries. Proc Natl Acad Sci. 1;103(31):11473-8. 2006. PMID: 16864780 [5] Quinn et al. A chemiluminescence-based method for identification of histone lysine methyltransferase inhibitors. Mol Biosyst 6(5): 782-8. 2010. PMID: 20567762 [6] Baell,Holloway. New substructure filters for removal of pan assay interference compounds (PAINS) from screening libraries and for their exclusion in bioassays. J Med Chem. 53(7):2719-40. 2010. PMID: 20131845 NIH Molecular Libraries Probe Production Network [MLPCN] NIH Chemical Genomics Center [NCGC] Structural Genomics Consortium (SGC) NIH Grant: 5U54 MH084681-02
# To each well of a 1,536w plate, 2ul of BAZ2B protein (final 50nM) and 1ul biotinylated histone peptide acetylated at Lys14 [b-H3(5-23)K14Ac] (final 50nM) were added in 1x PBS buffer, pH 7.4, containing 0.01% Tween-20, using a nanoliter dispenser. Formation of a protein-peptide complex proceeded at room temperature for 30 min. A Kalypsys pin-tool was employed to transfer 23 nL of library compound solution in DMSO to each well. Following a 30 min incubation of the protein-peptide complex with compounds at room temperature, a mixture of 40 ug/mL each streptavidin-coated donor and nickel chelate acceptor AlphaScreen beads (final 10 ug/mL) were added in a 1ul dispense for a final volume of 4ul. A brief centrifugation followed (1000rpm, 1 min) and were then incubated protected from the light for 20 min at room temperature. Plates were read on an EnVision multilabel plate reader using the 1,536 plate HTS AlphaScreen aperture (excitation time 80 ms, measurement time 240 ms).
# On the % scale 0 is the no-effect control and ±100 the full control effect; potency means the concentration at half of the fitted maximal effect.
Compound,Potency,"activity change, negative = inhibition"
COC(=O)C1=C(c2cccc(OCc3ccccc3)c2)C[C@@H]2CC[C@H]1N2C(=O)NCc1ccc(Br)cc1,,2.73%
CCC(=NCCc1ccccc1)c1c(O)n(C2CCCCC2)c(=O)[nH]c1=O,,-21.4%
COC(=O)C1=C(c2ccc3ccccc3c2)C[C@@H]2CC[C@H]1N2C(=O)NCCO,,-6.21%
COC(=O)C1=C(c2ccc(-c3ccccc3)c(F)c2)C[C@@H]2CC[C@H]1N2C(=O)NCc1ccc(F)cc1,,-1.72%
Cc1ccc(C(C)C)c(OCC(=O)N2CCN(CC(=O)N3CCOCC3)CC2)c1,,7.63%
CN(C)c1ccc(/C=C2\CC3C4CC=C5CC(O)CCC5(C)C4CCC3(C)C2=O)cc1 (stereo not given),,-29.5%
CCOC(=O)c1c(C)c(C(=O)N2CCC3(CC2)OCCO3)c(C)n1CC,,9.98%
CC1CCC(N(C)C2CCN(C)CC2)CC1 (stereo not given),,-19.6%
O=c1[nH]c(=O)n(-c2ccccc2)c(O)c1C=NC12CN3CN(CN(C3)C1)C2,,-7.16%
O=C1NC(=O)C(C/C=C/c2ccccc2)C(=O)N1,,-5.78%
CCCCn1c(=O)c(C(=O)Nc2ccccc2Cl)c(O)c2ccccc21,,9.08%
COc1ccc(-c2nn(CCC#N)cc2C(=O)Nc2ccc(C(C)=O)cc2)cc1,,0.868%
Cc1c(C(=O)O)cccc1-n1c(C)cc(/C=C2\C(=O)NC(=O)N(c3ccc4c(c3)OCO4)C2=O)c1C,56.2 µM (active),
CN(C)C(=O)Oc1ccc2c(c1)O/C(=C\c1ccccc1)C2=O,,-32.8%
CN1CCc2cc3c(cc2[C@H]1[C@@H]1OC(=O)c2c1ccc1c2OCO1)OCO3,,6.42%
CN(C)CCN(CC1CCCN(Cc2ccccc2F)C1)C(=O)Cc1ccc(F)c(F)c1 (stereo not given),,0.813%
CC(C)c1ccc(OCC(=O)N2CCCN(C)CC2)cc1,,2.95%
COc1ccc(CN2C(=O)NC(=O)/C(=C\c3ccc(OC)c(OC)c3OC)C2=O)cc1,,-35.5%
c1cc2c(cc1CCNC1CCCCCC1)OCO2,17.8 µM (active),
O=C(CCC(=O)N1C[C@H]2C[C@@H](C1)c1cccc(=O)n1C2)NCc1ccccc1C(F)(F)F,,9.68%
COc1ccc(CNCCc2ccc3c(c2)OCO3)c(OC)c1OC,50.1 µM (active),
COc1ccccc1OC(=O)c1ccc(C)c(S(=O)(=O)N2CCOCC2)c1,,-19.5%
CCOc1ccc(-c2cc(C)[n+](CCN(CC)CC)c(-c3ccc(OCC)cc3)c2)cc1,,-12.5%
COc1ccc(N2C(=O)/C(=C/c3ccco3)C(=O)NC2=S)cc1,3.55 µM (active),
CN1CCC(OC(=O)c2cccc(F)c2)CC1,,-1.04%

Compound,Potency,"activity change, negative = inhibition"
CC(C)c1c(CN(C)C(C)Cc2ccccc2)n(C)n(-c2ccccc2)c1=O (stereo not given),,8.31%
COc1ccc2[nH]c3c(c2c1)CCN[C@H]3C,44.7 µM (active),
CCN(CC)C(=O)c1ccc(NC(=O)c2sccc2-c2ccccc2)cc1,,-3.49%
CCC1(C)CC(CCNCc2ccc(N(C)C)cc2)(c2ccc(F)cc2)CCO1 (stereo not given),35.5 µM (active),
COc1cccc(C(=O)N2C[C@H]3C[C@@H](C2)c2cccc(=O)n2C3)c1,,-20.1%
Cn1cc(C(=O)OCC(=O)N2CCCC2)c2ccccc21,,-1.93%
CN1CCN(Cc2ccccc2C(F)(F)F)CC1,,-2.16%
O=C(N/N=C/c1c(O)n(Cc2ccccc2)c(=O)[nH]c1=O)c1ccccc1,50.1 µM (active),
COc1cccc(N2C(=O)NC(=O)/C(=C\c3ccc([N+](=O)[O-])s3)C2=O)c1,31.6 µM (active),
C/C(CCc1c[nH]c2ccccc12)=N\O,,-0.449%
COc1ccccc1NC(=O)N1C[C@@H]2C[C@@H](C1)c1cccc(=O)n1C2,,8.13%
C[C@@H]1CC[C@@]2(OC1)O[C@H]1C[C@H]3[C@@H]4CC=C5C[C@@H](O)[C@H](O)C[C@]5(C)C4CC[C@]3(C)[C@H]1[C@@H]2C (stereo not given in full),,19.8%
CCN(CC)c1ccc([N+](=O)[O-])c2cccnc12,28.2 µM (active),
CN(C)CC1CCCCC1=O (stereo not given),,-2.32%
CN(C)C(=O)Oc1ccc(NC(=O)N2CCOCC2)cc1,,-4.05%
CN(C)CC1Oc2ccccc2OC1(O)c1ccccc1 (stereo not given),,1.99%
COC(=O)C1=C(c2ccccc2OCc2ccccc2)C[C@@H]2CC[C@H]1N2C(=O)NCc1ccc(OC)cc1,,-6.25%
CCCCCn1c(=O)c(C(=O)NCc2ccccc2)c(O)c2ccccc21,,55.7%
OC(CNC1CCCCC1)c1ccccc1 (stereo not given),,4.38%
COC(=O)C1=C(c2cccc(OCc3ccccc3)c2)C[C@@H]2CC[C@H]1N2C(=O)NNCc1ccccc1,,-1.25%
O=C(NC(=S)N1C[C@H]2C[C@H](C1)c1cccc(=O)n1C2)c1ccc(F)cc1,,-11.4%
O=C(O)CCn1cc(C=C2C(=O)NC(=S)NC2=O)c(-c2cccc(Br)c2)n1,79.4 µM (active),
Cc1cccc(NC(=O)N2CC3CC(C2)c2cccc(=O)n2C3)c1 (stereo not given),,-1.2%
Cc1ccccc1NC(=O)COC(=O)c1cc(C)n(C2CC2)c1C,,-3.66%
O=[N+]([O-])c1ccc(C2C3C(c4ccccc4)=NC4(CCCCC4)N32)cc1 (stereo not given),,-6.5%
